D1 potentiator – human D1 dopamine receptor positive modulation | hit rate 0.036% among 360,000 | HEK293 TREx D1 cells, calcium flux, dopamine EC20 potentiation | P21728 | potentiation, % at 10 µM; in the data active = potentiation above about 30%
D1 ag – human D1 receptor agonism | P21728 | HEK293 T-REx D1 cells, calcium flux, agonist mode | activation, % at 2 µM | hit rate 1% among 360,000 | AID 504660
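Tetracycline-induced HEK293 TREx D1 cells, force-coupled to calcium signalling, were dye-loaded with a no-wash calcium kit. Compound was pin-added after a 10 s baseline. Fluorescence was read kinetically at 1 cycle/s for 180 s, with calcium rises flagged as agonism.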
Glioma ERSR ind – induces the endoplasmic reticulum stress response in human glioma cells | U87-MG GRP78 promoter luciferase reporter, 16 h | Potency, µM, most hits filed as activators | hit rate 0.02% among 420,000 | AID 602332; active = well fitted activation curve with a large enough effect; inconclusive = small, poorly fitted or top-dose-only effect; inactive = no such curve, though single readings can be large or run the other way; also: series mostly up to about 76 µM; nearly all actives have a fitted effect of over 35% in size
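Stably transfected U87-MG human glioma cells carrying a GRP78-based luminescent sensor were seeded at 1000 cells/well, pin-dosed with compounds and incubated 16 h. Luciferase reagent was then added, and end-point luminescence was read after 10 min at room temperature.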
D1 antagonist – antagonists of human D1 dopamine receptor; hit rate 3.2% among 360,000; P21728; activity change, negative = inhibition, % at 10 µM; HEK293 TREx D1 cells, calcium flux, dopamine EC80; active compounds read low; AID 504652; in the data active = activity change below about -30%
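Allosteric or orthosteric antagonism assessed as attenuation of the calcium response to EC80 dopamine, added 180 s after compound, in induced HEK293 Trex D1 cells loaded with no-wash calcium dye.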
TRHR agonist – TRH receptor (human) agonism; P34981; TRHR cells, calcium flux fluo-8, FDSS agonist mode; activation, % at 2 µM; hit rate 0.18% among 360,000; AID 493084
Target sequence (P34981 whole entry, looked up): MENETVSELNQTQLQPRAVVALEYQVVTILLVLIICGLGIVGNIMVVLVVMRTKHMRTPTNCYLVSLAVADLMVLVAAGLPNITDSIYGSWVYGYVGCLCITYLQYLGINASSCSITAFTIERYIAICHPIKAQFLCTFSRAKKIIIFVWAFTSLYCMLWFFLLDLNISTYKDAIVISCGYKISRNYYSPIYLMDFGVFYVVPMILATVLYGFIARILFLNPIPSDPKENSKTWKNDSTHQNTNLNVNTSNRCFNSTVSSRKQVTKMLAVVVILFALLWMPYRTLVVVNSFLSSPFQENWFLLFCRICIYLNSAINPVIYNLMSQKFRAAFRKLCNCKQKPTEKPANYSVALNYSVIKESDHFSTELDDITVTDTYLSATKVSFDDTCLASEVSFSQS
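TRHR-expressing cells loaded with fluo-8 calcium dye; 23 nL library compound pin-transferred, kinetic FDSS fluorescence (Ex 480/Em 530) recorded about 180 s for agonist-induced calcium release, before a 10 nM TRH EC20 addition for potentiator mode.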
TRHR enhancer – TRH receptor (human) allosteric enhancement; P34981; TRHR cells, fluo-8 calcium fluorescence, EC20 TRH enhancement; enhancement, % at 2 µM; hit rate 0.66% among 360,000; AID 493056; in the data active = enhancement above about 30%
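TRHR-expressing cells loaded with fluo-8 calcium dye were read kinetically (ex 480/em 530) during compound addition, then stimulated with an EC20 of TRH (10 nM final). Enhancement of the Gq-mediated intracellular calcium response was scored.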
Of the large screens only hits and unclear results are named; the others gave an inactive call; ! = not active in a repeat. Hits are enriched below; roughly 4% of the tested compounds scored in any of these assays. Rule as the data show it, unless noted: active = activation above about 30%; inactive = the rest.

CCOc1cc(/C=C2/SC(=S)NC2=O)ccc1OC(=O)c1ccco1	none
Cc1ccc(C)c(NC(=O)COC(=O)CCNC(=O)c2ccco2)c1	D1 antagonist -50.3 (no result: D1 potentiator)
COc1ccc(Nc2sc(C(=O)c3ccccc3)c(N)c2C(=O)Nc2cc(C)ccc2C)c(OC)c1	D1 ag 47, Glioma ERSR ind inconclusive
COc1ccccc1N(CC(=O)Nc1ccccc1C(F)(F)F)S(=O)(=O)c1cccs1	none (no result: D1 potentiator, D1 ag, D1 antagonist, TRHR agonist, TRHR enhancer)
Cc1cc2nc3c(=O)n(CCc4ccccc4)c(=O)[nH]c3nc2cc1N	D1 ag 352, TRHR agonist 142
O=S(=O)(c1cccc(Br)c1)N1CCN(c2nc(-c3cccs3)nc3ccccc23)CC1	none (no result: D1 potentiator, D1 ag, D1 antagonist, TRHR agonist, TRHR enhancer)
COc1ccc(C(=O)N2CCC(C(=O)NCc3ccccn3)CC2)cc1	D1 antagonist -31
CN(c1ccccc1)S(=O)(=O)c1cc(C(=O)NCc2ccco2)ccc1Cl	none (no result: D1 potentiator, D1 ag, D1 antagonist, TRHR agonist, TRHR enhancer)
FC(F)(F)c1cccc(NC(=S)NNC(=S)NCc2ccccc2)c1	none
CCN(CC)S(=O)(=O)c1ccc2c(c1)c(=O)c(C(=O)N1CCN(c3cc(Cl)ccc3C)CC1)cn2C	none
CCOC(=O)c1ccc(NC(=S)N2CCCC(C(=O)N3CCCC3)C2)cc1 (stereo not given)	D1 antagonist -89
O=C(Nc1ccn(Cc2ccccc2F)n1)c1ccc(COc2ccc(Br)cc2)cc1	D1 ag 52, D1 antagonist -54
COc1ccc(/C=N\NC(=O)CCN2CCN(c3ccccc3)CC2)cc1OC	none
N#Cc1c(N)nc(N2CCCC2)c(C#N)c1-c1ccc(Cl)cc1	D1 antagonist -57
CN(C)CCN(Cc1ccco1)C(=O)c1oc2ccccc2c1NC(=O)c1cccc(F)c1	D1 ag 66
Nc1nonc1-n1nnc(C(=O)N/N=C/c2cccc(Cl)c2)c1CSc1ccc(Cl)cc1	none
CCCc1ccc(-c2cc(NC(=O)CSc3n[nH]c(N)n3)n(-c3ccccc3)n2)cc1	D1 ag 32.9
Cc1cnccc1NC(=O)c1cccs1	D1 antagonist -40.7
Cn1ncc(Br)c1C(=O)Nc1c(F)c(F)cc(F)c1F	none
COc1ccc(Cl)cc1N/C(N)=N/c1nc(C)cc(=O)[nH]1	none
CN(C)CCN(Cc1ccco1)C(=O)c1oc2ccccc2c1NC(=O)COc1ccccc1	D1 antagonist -40
Cc1cc(C)cc(NC(=S)N2CCC(N(C)CC3CCCO3)CC2)c1 (stereo not given)	none
CCOc1ccc(-c2nn(-c3ccccc3)cc2C2NC(=O)NC(C)=C2C(=O)OC(C)C)cc1 (stereo not given)	none
Cc1c(C)n(Cc2ccccc2)c2ccc(C(=O)OCCN(C)C)cc12	D1 ag 57
Cc1ccc(-c2c(C(=O)N/N=C/c3ccc(C)o3)nnn2-c2nonc2N)cc1	none
Cc1cc2c(s1)c1cnn(CC(=O)N3CCOCC3)c(=O)c1n2C	none (no result: D1 potentiator, D1 ag, D1 antagonist, TRHR agonist, TRHR enhancer)
COc1cc2c(cc1OC)C(c1cccs1)N(C(=O)C(C)C)CC2 (stereo not given)	D1 antagonist -78.1
N#Cc1c(C(F)(F)F)cc(-c2cccs2)nc1SCC(=O)Nc1ccc(Cl)cc1	D1 ag 81
CCCN(Cc1nnc(-c2ccccc2Cl)o1)C(=O)c1cc(S(=O)(=O)N2CCOCC2)ccc1F	none
COC(=O)c1cc(Br)c(=O)n(CCN2CCCC2)c1	none
CCCCCc1ccc(OCCOCCn2c[n+](C)c3ccccc32)c(CCCCC)c1	D1 ag 129
COCCNC(=O)C1CCN(C(=O)c2cc3sccc3n2Cc2ccc(F)cc2)CC1	D1 antagonist -49.0
CC(C)Oc1ccc(C(=O)Nc2ccc(N3CCCCC3)cc2)cc1	none
Cc1cnc(C(=O)OCC(=O)Nc2ccc(Oc3ccccc3)cc2)cn1	D1 antagonist -41.2
CN(C)c1ccc2c(c1)OC(N)=C(C#N)C2c1cccc(F)c1 (stereo not given)	D1 ag 75.5
COC(=O)c1ccc(CN2CCC3(CCC(CNC(=O)c4ccco4)O3)CC2)cc1 (stereo not given)	none (no result: D1 potentiator, D1 ag, D1 antagonist, TRHR agonist, TRHR enhancer)
c1ccc(-c2ccc(OCCN3CCCC3)cc2)cc1	none (no result: D1 potentiator, D1 ag, D1 antagonist, TRHR agonist, TRHR enhancer)
Cc1c(C(=O)N/N=C/c2cccnc2)sc(=S)n1C	none
CC1=C(C(=O)Nc2ccc(C)cc2C)C(c2ccc(C(=O)O)cc2)n2nc(SCc3ccccc3)nc2N1 (stereo not given)	D1 antagonist -59.5
Cc1nc2ccc(NC(=O)c3cncc(Br)c3)cc2s1	D1 antagonist -36.1
CC[C@]1(O)C[C@H]2CN(CCC3=c4ccccc4=N[C]3[C@@](C(=O)OC)(c3cc4c(cc3OC)N(C)[C@H]3[C@@](O)(C(N)=O)[C@H](O)[C@]5(CC)C=CCN6CC[C@]43[C@@H]65)C2)C1	none (no result: D1 potentiator, D1 ag, D1 antagonist, TRHR agonist, TRHR enhancer)
Cc1cc(C)cc(NC(=O)COC(=O)c2cccc(S(=O)(=O)N3CCCCC3)c2)c1	none
CC(/C=C1\SC(=S)N(CC(=O)O)C1=O)=C\c1ccccc1	none
CCOC(=O)c1ccc(Oc2nc(NC)nc(SC)n2)cc1	D1 antagonist -34
COc1ccc(OC)c(N=c2oc3cc(O)ccc3cc2C(N)=O)c1	D1 antagonist -36
Cc1cc(C)c(S(=O)(=O)N2CCCCC2)cc1N(C)S(=O)(=O)c1ccc(Cl)cc1	D1 antagonist -30.6
COc1ccc(S(=O)(=O)NC2CC(=O)N(c3ccccc3)C2)cc1C (stereo not given)	D1 antagonist -53.6
CC(=O)c1c(C)[nH]c(C2=NNC(=NC(C)(C)C)SC2)c1C	D1 antagonist -33
O=C(Cc1cnn(-c2ccccc2)c1)c1ccc(O)c(O)c1O	none
Oc1ccc(C2CNCc3sccc32)cc1O (stereo not given)	D1 ag 92, D1 antagonist -96
O=C(Cn1nnc2ccccc2c1=O)NC1CCCCC1	D1 antagonist -42.7
Cn1ccsc1=NC(=O)c1ccccc1OC(F)F	D1 antagonist -36
O=c1oc2c(-c3ccc([N+](=O)[O-])cc3)cc(O)cc2s1	none
O=C(CNC(=O)Cc1ccccc1)NCC(=O)OCc1ccc(C(=O)c2ccccc2)cc1	D1 antagonist -62.9
Cc1coc2cc3oc(=O)c(CCC(=O)NCC(=O)O)c(C)c3cc12	none
CC(=O)Nc1ccc(S(=O)(=O)NCCc2cc3ccc(C)c(C)c3[nH]c2=O)cc1	none
CCOC(=O)c1[nH]c(C)c(/C=N/O)c1C	D1 antagonist -56

Assay outcomes from PubChem.
